FAS-TE inh: FAS thioesterase (human) inhibition; P49327; recombinant FAS-TE, OMFH fluorogenic substrate, fluorescence endpoint; inhibition, % at 15 µM; actives 0.67% (n = 360,000);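 active = compounds whose normalised, plate-corrected inhibition of enzyme fluorescence in the single-dose primary screen is 50% or more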
NPR1 activator: GC-A (human) enzyme activation. HEK293 GC-A cells, cGMP TR-FRET, EC30 ANP; 0% at EC30 ANP, 100% saturating ANP. activation, % at 10 µM. actives 0.14% (n = 370,000). AID 1671463; in the data active = activation above about 40%
Target sequence (P16066 whole entry, looked up): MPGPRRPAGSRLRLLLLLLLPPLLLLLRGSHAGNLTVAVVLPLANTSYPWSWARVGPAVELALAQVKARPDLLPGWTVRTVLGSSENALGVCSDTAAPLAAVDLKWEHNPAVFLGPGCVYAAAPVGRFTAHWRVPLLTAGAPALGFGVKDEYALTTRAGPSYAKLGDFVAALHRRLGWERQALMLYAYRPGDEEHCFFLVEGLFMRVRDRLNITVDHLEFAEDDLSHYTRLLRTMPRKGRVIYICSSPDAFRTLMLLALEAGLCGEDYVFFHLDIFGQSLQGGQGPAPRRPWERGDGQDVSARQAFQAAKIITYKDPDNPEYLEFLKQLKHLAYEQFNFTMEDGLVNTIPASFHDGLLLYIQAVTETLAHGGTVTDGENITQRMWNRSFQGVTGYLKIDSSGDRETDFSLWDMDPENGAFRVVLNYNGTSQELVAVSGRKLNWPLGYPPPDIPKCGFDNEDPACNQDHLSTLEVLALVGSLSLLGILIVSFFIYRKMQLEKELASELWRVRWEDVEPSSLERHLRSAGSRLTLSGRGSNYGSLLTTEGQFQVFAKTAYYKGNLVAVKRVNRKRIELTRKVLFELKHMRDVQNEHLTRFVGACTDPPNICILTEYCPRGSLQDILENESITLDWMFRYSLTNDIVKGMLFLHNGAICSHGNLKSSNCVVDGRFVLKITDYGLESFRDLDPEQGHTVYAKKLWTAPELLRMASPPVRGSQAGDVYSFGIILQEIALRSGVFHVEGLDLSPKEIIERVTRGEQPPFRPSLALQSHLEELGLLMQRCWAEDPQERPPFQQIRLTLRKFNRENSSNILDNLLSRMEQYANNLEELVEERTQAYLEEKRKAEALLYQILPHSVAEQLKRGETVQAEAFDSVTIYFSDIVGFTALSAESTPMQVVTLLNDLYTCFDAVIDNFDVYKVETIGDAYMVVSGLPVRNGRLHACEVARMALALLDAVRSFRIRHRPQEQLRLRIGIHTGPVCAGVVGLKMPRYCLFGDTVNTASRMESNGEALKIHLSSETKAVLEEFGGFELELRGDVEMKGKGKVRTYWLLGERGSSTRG
GC-B act: GC-B (human) receptor activation; HEK293-GC-B cells, CNP EC30, cGMP TR-FRET; 0% at EC30 CNP, 100% saturating CNP; actives 0.11% (n = 370,000); P20594; activation, % at 10 µM;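 active = activation at 10 µM reaching about 35% in either raw or pattern-adjusted values, limit read from the data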
A3A deaminase: inhibitors of human APOBEC3A DNA deaminase. recombinant A3A, FAM/TAMRA ssDNA deamination fluorescence. actives 0.41% (n = 330,000). inhibition, % at 20 µM. P31941;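 active = at least 40% inhibition at 20 µM here, with at most 30% in a related deaminase screen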
A3G deaminase: blocks human APOBEC3G single-stranded DNA deamination | Q9HC16 | recombinant A3G, ssDNA deamination FAM/TAMRA fluorescence | inhibition, % at 20 µM | actives 0.28% (n = 330,000) | AID 493012;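 active = inhibition of at least 40% at 20 µM, with no more than 30% in the related APOBEC3A deaminase screen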
Hits are given with their value; . = inactive; / = not tested or not shown. In the library only some 1.4% were active in any assay of this set; here they are far more common.

SMILES | FAS-TE inh | NPR1 activator | GC-B act | A3A deaminase | A3G deaminase
COC(=O)[C@@]1(C(C)C)N=C(c2cc(OC)c(OC)c(OC)c2)[C@]2(O1)C(=O)N(Cc1cn(Cc3ccccc3)nn1)c1ccc(F)cc12 | / | . | . | / | /
CC1(C)Cc2c(C#N)c(NCCc3ccccc3)nc(-c3ccco3)c2CO1 | . | . | 48 | . | .
S=C(c1ccc(-c2cc(Cl)ccc2Cl)o1)N1CCOCC1 | . | . | 43.4 | . | .
CC(C)CNC(=O)OCc1cn(Cc2cc(F)cc(F)c2)nn1 | / | . | . | / | /
Cn1c(=NC(=O)CCS(=O)(=O)c2ccccc2)sc2cc(F)ccc21 | . | 62 | . | . | .
FC(F)(F)c1ccc(Cn2ccc3ccc(-c4ccc5ccn(Cc6ccc(C(F)(F)F)cc6)c5c4)cc32)cc1 | / | . | . | / | /
COc1ccc(COc2cc(-c3cccc(OC)c3)nc3ccc(NC(=O)c4ccccc4)cc23)cc1 | . | 40 | 44 | . | .
Cn1c(N)c(C(=O)COC(=O)c2cc(S(=O)(=O)N3CCOCC3)ccc2F)c(=O)n(C)c1=O | . | . | 37.2 | . | .
COc1ccc2c(c1)CCCN2C(=O)C1CCCN(S(=O)(=O)c2ccc(Cl)s2)C1 (stereo not drawn) | / | . | . | / | /
Cc1cc(NC(=O)CSc2nc3c([nH]c4ccccc43)c(=O)n2-c2ccccc2F)no1 | . | 73 | . | . | .
COC(=O)[C@H](C(C)C)N1CCc2nnn(Cc3ccc(C)cc3)c2-c2cc(F)ccc2S1(=O)=O | / | . | . | / | /
CCC(C)N(C(=O)COC(=O)c1cc([N+](=O)[O-])ccc1N1CCOCC1)C1CCS(=O)(=O)C1 (stereo not drawn) | . | . | . | . | .
COC(=O)c1ccc(CSc2ncnc3c2sc2nc(N4CCOCC4)c4c(c23)CCCC4)o1 | . | 49.6 | 61.7 | . | .
Cc1cccc(C)c1NC(=O)CSc1nc(-c2ccco2)cc(C(F)(F)F)n1 | . | 57 | . | . | .
CC(=O)Nc1sc2c(c1-c1nc3ccccc3s1)CCCNC2 | / | . | 34 | / | /
CC1CCCN(C(=O)c2ccc3c(=O)n4nc(Nc5ccccc5)sc4nc3c2)C1 (stereo not drawn) | . | . | . | / | /
COc1ccc(-c2c(C(C)=O)c(C)nc3sc4c(=N)n(N)cnc4c23)cc1 | . | . | . | . | .
COC(=O)C1=C(C(=O)OC)[C@@H]2N(Cc3ccccc3)c3ccccc3[C@@]23C[C@@H](C(=O)OC)N(C(=O)c2ccc(Br)cc2)C3=N1 | 84 | / | / | . | .
O=C(CCN1CCN(c2ccccc2)CC1)c1ccc(Cl)cc1 | . | 44 | . | . | .
COc1cc(-c2cc(NC(C)=O)c3ncc(-c4ccc(F)cc4)n3c2)cc(OC)c1OC | . | . | . | / | /
O=C(/C=C(\Nc1cc(Cl)c(F)c(Cl)c1)c1ccccc1)c1ccccc1 | / | . | . | / | /
O=C(CCN1CCN(c2ccc([N+](=O)[O-])cc2)CC1)c1ccc(Cl)cc1 | . | 63 | . | . | .
Cc1coc2c1C(=O)C(=O)c1c-2ccc2c(C)cccc12 | 74.3 | / | / | . | .
CC(=O)N1CCN(C(=S)c2ccc(-c3ccc(Cl)cc3)o2)CC1 | . | 43.5 | 48.2 | . | .
COc1ccc(C(=O)Nc2ccc(Cl)cc2C(=O)NCc2ccco2)cc1OC | . | . | 39.4 | . | .
SMILES | FAS-TE inh | NPR1 activator | GC-B act | A3A deaminase | A3G deaminase
CCOC(=O)CSc1ncnc2c1sc1nc(N3CCOCC3)c3c(c12)CCCC3 | . | . | 36.5 | . | .
CCN(CC)CCC(=O)c1ccc(F)cc1 | . | 74.3 | . | . | .
C[C@@H]1C(c2cccc(Cl)c2)=NN(c2ccccc2)[C@H]1C(=O)N1CCOC1=O | . | . | . | . | .
CCn1c(CCc2nc3ccccc3[nH]2)n[nH]c1=S | . | . | . | . | .
COc1ccc(C(=O)Nn2c(SCC(=O)c3ccccc3)nc3ccccc3c2=O)cc1 | . | . | . | . | .
Nn1c(SCC(=O)N2c3ccccc3Sc3ccc(Cl)cc32)nnc1-c1n[nH]c2c1CCC2 | / | . | . | / | /
O=S1(=O)CC2c3ccc(F)cc3CN2CN1C1CCCC1 (stereo not drawn) | / | . | . | / | /
COC1=CC(=O)CC(C)C12Oc1cc(OC)cc(OC)c1C2=O (stereo not drawn) | . | . | . | . | .
COc1cc(C(=O)Nc2sc3c(c2C(=O)NCc2ccco2)CCCC3)cc(OC)c1OC | . | . | 40.6 | . | .
Cc1ccc(S(=O)(=O)N(C)C)cc1-n1c(SCC(=O)Nc2ccc(F)cc2Cl)nc2ccccc2c1=O | . | . | . | . | .
COc1ccc(-c2n[nH]c(C)c2-c2ccc(Cl)cc2)c(O)c1 | . | . | . | . | .
COc1ccc(N2C(=O)N3[C@H](c4ccc(Cl)cc4)[C@@H]4C(=O)N(C5CCCCC5)C(=O)[C@@H]4[C@]3(C)C2=O)cc1 | . | . | . | . | .
Cc1cc2c(cc1S(=O)(=O)Nc1ccc(F)cc1)n(C)c(=O)c(=O)n2C | . | . | . | . | .
Cc1ccc2cc(CCNC(=O)c3cccc([N+](=O)[O-])c3)c(=O)[nH]c2c1 | . | . | . | . | .
CCN1C(=O)[C@H]2[C@@H](c3ccc(-c4ccc(Cl)c(Cl)c4)cc3)N[C@@](CC(C)C)(C(=O)OC)[C@H]2C1=O | . | . | . | . | .
COCCn1c(=NC(=O)CCS(=O)(=O)c2ccccc2)sc2cc(C(=O)OC)ccc21 | . | 61 | . | . | .
COc1ccccc1C1=Nn2c(COc3ccccc3)nnc2SC1 | / | / | / | . | 51
C=CC(=O)NC1CCCCN(C(C)C)C1=O (stereo not drawn) | / | . | . | / | /
CC(COc1cc(F)cc(F)c1)CN1CCC(C(O)(c2ccccc2)c2ccccc2)CC1 (stereo not drawn) | / | . | . | / | /
C[C@@H]1CCN(C2CC2)S(=O)(=O)c2ccc(N3CCC[C@H]3C)cc2O1 | / | . | . | / | /
CN(c1ccccc1)S(=O)(=O)c1cccc(NC(=O)CCNC(=O)c2ccccc2)c1 | . | . | . | . | .
Cc1ccc(F)cc1C(=O)N(Cc1ccccn1)CC1CCCO1 (stereo not drawn) | / | . | . | / | /
COc1ccc(CCN2CC(O)=C(c3nc4ccccc4c(=O)[nH]3)C2=N)cc1OC | . | 70 | . | . | .
COc1ccc(Cn2cc(CN3[C@@H](Cc4ccccc4)COc4cc(Br)ccc4S3(=O)=O)nn2)cc1 | / | . | . | / | /
Cc1ccn2c(=O)nc(SCC(=O)c3ccc(Cl)cc3)nc2c1 | . | . | . | . | .
SMILES | FAS-TE inh | NPR1 activator | GC-B act | A3A deaminase | A3G deaminase
C[C@H](CO)N1C[C@H](C)[C@@H](CN(C)C(=O)NC2CCCCC2)OCc2cn(nn2)CCCC1=O | / | . | . | / | /
CN(C)S(=O)(=O)n1cc(/C=C(\NC(=O)c2ccccc2)C(=O)N2CCOCC2)c2ccccc21 | . | . | . | . | .
COC(=O)c1ccc2nc(-c3ccc(C)cc3)c(Cc3ccccc3)n2c1 | / | . | 39 | / | /
N#Cc1ccc(-c2nc3ccc(Br)cn3c2Cc2ccccc2)cc1 | . | . | 35 | / | /
COC(=O)[C@]1(CC(C)C)N[C@H](c2ccc(-c3ccc(Cl)c(Cl)c3)cc2)[C@@H]2C(=O)N(C)C(=O)[C@@H]21 | 61 | . | . | . | .
COc1ccccc1CNC(=O)c1cc(S(=O)(=O)N2CCCC2)cn1C | . | . | 37 | . | .
CC(C)C[C@@]12C(=O)N(c3cccc(F)c3)C(=O)N1[C@H](c1ccc(F)cc1)[C@@H]1C(=O)N(C3CCCCC3)C(=O)[C@@H]12 | 82.5 | . | . | . | .

Screening results: PubChem, Sanford-Burnham Center for Chemical Genomics
